# In all, about 5,500 compounds went through this assay and about 2,000 (36%) were called active. Roughly 18% stayed inconclusive and do not appear here. The list shows a part of the results. A number with no mark means an inactive call. Cut-off read from the data, not from the text of the source: active = normalized growth mostly below about 0.91 (no sharp cut-off); inconclusive = no clear call, values can overlap the other calls; inactive = mostly above about 0.92.
# Assay: chemical genetic growth profiling, strain panel (AID 1159580);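 note: tested at 20 µM; growth read once vehicle control cultures reached saturation at 30 °C; 1 = growth at the plate median or of vehicle wells; lower values mean less growth of the strain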
# Conditions: S. cerevisiae deletion strains, growth OD
# [1] = locus YAL040C, strain CLN3, active compounds read low
# [2] = locus YCL061C, strain MRC1 (second series), active compounds read low
# [3] = locus YDR363W, strain ESC2, active compounds read low
# [4] = locus YER002W, strain NOP16, active compounds read low
# [5] = locus YMR307W, strain GAS1, active compounds read low
# [6] = locus YNL175C, strain NOP13, active compounds read low
# [7] = locus YNL197C, strain WHI3, active compounds read low
# [8] = locus YNL224C, strain SQS1, active compounds read low
# [9] = locus YNL322C, strain KRE1, active compounds read low
# [10] = locus YOR083W, strain WHI5 (second series), active compounds read low
# [11] = locus YPL055C, strain LGE1, active compounds read low
compound,measurement,setting,value
Cc1ccc(C)c(CSc2nc(C3CCCCC3)c(C#N)c(=O)[nH]2)c1,normalized growth,"locus YAR019C, strain CDC15, active compounds read low",0.979
same,normalized growth,"locus YBL105C, strain PKC1, active compounds read low",0.975
same,normalized growth,"locus YBR135W, strain CKS1, active compounds read low",0.964
same,normalized growth,"locus YBR136W, strain MEC1, active compounds read low",0.98
same,normalized growth,"locus YBR160W, strain CDC28, active compounds read low",0.98
same,normalized growth,"locus YDL017W, strain CDC7, active compounds read low",0.981
same,normalized growth,"locus YDL028C, strain MPS1, active compounds read low",0.985
same,normalized growth,"locus YDL101C, strain DUN1, active compounds read low",0.983
same,normalized growth,"locus YDL108W, strain KIN28, active compounds read low",0.985
same,normalized growth,"locus YDL132W, strain cdc53, active compounds read low",0.973
same,normalized growth,"locus YDL214C, strain PRR2, active compounds read low",1
same,normalized growth,"locus YDR052C, strain DBF4, active compounds read low",0.968
same,normalized growth,"locus YDR054C, strain cdc34, active compounds read low",0.983
same,normalized growth,"locus YDR226W, strain ADK1, active compounds read low",0.984
same,normalized growth,"locus YDR477W, strain SNF1, active compounds read low",1
same,normalized growth,"locus YER123W, strain YCK3, active compounds read low",1.01
same,normalized growth,"locus YER133W, strain GLC7, active compounds read low",1.01
same,normalized growth,"locus YFL009W, strain cdc4, active compounds read low",0.981
same,normalized growth,"locus YFL029C, strain CAK1, active compounds read low",0.983
same,normalized growth,"locus YFR003C, strain YPI1, active compounds read low",0.98
same,normalized growth,"locus YFR019W, strain FAB1, active compounds read low",0.992
same,normalized growth,"locus YFR028C, strain CDC14, active compounds read low",0.975
same,normalized growth,"locus YGR040W, strain KSS1, active compounds read low",1.02
same,normalized growth,"locus YGR052W, strain FMP48, active compounds read low",1.11
same,normalized growth,"locus YGR092W, strain DBF2, active compounds read low",0.987
same,normalized growth,"locus YHR030C, strain SLT2, active compounds read low",1.18 [resistant] (active)
same,normalized growth,"locus YHR079C, strain IRE1, active compounds read low",1.12
same,normalized growth,"locus YHR082C, strain KSP1, active compounds read low",1.14
same,normalized growth,"locus YHR205W, strain SCH9, active compounds read low",0.988
same,normalized growth,"locus YIL147C, strain SLN1, active compounds read low",0.971
same,normalized growth,"locus YJL095W, strain BCK1, active compounds read low",1.12
same,normalized growth,"locus YJL128C, strain PBS2, active compounds read low",0.981
same,normalized growth,"locus YJL157C, strain FAR1, active compounds read low",1
same,normalized growth,"locus YJR016C, strain ILV3, active compounds read low",0.989
same,normalized growth,"locus YJR066W, strain TOR1 (second series), active compounds read low",0.99
same,normalized growth,"locus YJR066W, strain TOR1, active compounds read low",1.17
same,normalized growth,"locus YKL048C, strain ELM1, active compounds read low",0.98
same,normalized growth,"locus YKL067W, strain YNK1, active compounds read low",0.98
same,normalized growth,"locus YKL101W, strain HSL1, active compounds read low",0.992
same,normalized growth,"locus YKL193C, strain SDS22, active compounds read low",0.97
same,normalized growth,"locus YKL203C, strain TOR2, active compounds read low",1.09
same,normalized growth,"locus YLR113W, strain HOG1, active compounds read low",1.06
same,normalized growth,"locus YLR133W, strain CKI1, active compounds read low",0.984
same,normalized growth,"locus YLR403W, strain SFP1, active compounds read low",0.999
same,normalized growth,"locus YML070W, strain DAK1, active compounds read low",1
same,normalized growth,"locus YMR001C, strain CDC5, active compounds read low",0.971
same,normalized growth,"locus YMR205C, strain PFK2 (second series), active compounds read low",0.99
same,normalized growth,"locus YMR277W, strain FCP1, active compounds read low",0.978
same,normalized growth,"locus YNL006W, strain LST8, active compounds read low",0.978
same,normalized growth,"locus YNL020C, strain ARK1, active compounds read low",0.982
same,normalized growth,"locus YNL161W, strain CBK1, active compounds read low",0.984
same,normalized growth,"locus YNL183C, strain NPR1, active compounds read low",1.11
same,normalized growth,"locus YNL207W, strain RIO2, active compounds read low",0.995
same,normalized growth,"locus YNL222W, strain SSU72, active compounds read low",0.972
same,normalized growth,"locus YNL307C, strain MCK1 (second series), active compounds read low",0.996
same,normalized growth,"locus YOL078W, strain AVO1, active compounds read low",0.982
same,normalized growth,"locus YOL136C, strain PFK27, active compounds read low",1.01
same,normalized growth,"locus YOR061W, strain CKA2, active compounds read low",0.996
same,normalized growth,"locus YOR119C, strain RIO1, active compounds read low",1.04
same,normalized growth,"locus YOR231W, strain MKK1, active compounds read low",1.1
same,normalized growth,"locus YOR329C, strain SCD5, active compounds read low",0.985
same,normalized growth,"locus YPL031C, strain PHO85, active compounds read low",1.01
same,normalized growth,"locus YPL153C, strain RAD53, active compounds read low",1.01
same,normalized growth,"locus YPL204W, strain HRR25, active compounds read low",1
same,normalized growth,"locus YPL209C, strain IPL1, active compounds read low",0.988
same,normalized growth,"locus YPL256C, strain CLN2, active compounds read low",1.12
same,normalized growth,"locus YPR025C, strain CCL1, active compounds read low",0.973
same,normalized growth,"locus YPR106W, strain ISR1, active compounds read low",0.987
same,normalized growth,"locus YPR111W, strain DBF20, active compounds read low",0.977
same,normalized growth,"strain NNK1, active compounds read low",0.994
same,normalized growth,"strain TSCII, active compounds read low",0.981
NCc1cc(=O)[nH]o1,normalized growth,[1],1.05
same,normalized growth,[2],1
same,normalized growth,[3],1.01
same,normalized growth,[4],1.02
same,normalized growth,[5],1
same,normalized growth,[6],1
same,normalized growth,[7],1.02
same,normalized growth,[8],1.01
same,normalized growth,[9],1.01
same,normalized growth,[10],1
same,normalized growth,[11],1.01
same,normalized growth,"locus YPL241C, strain CIN2, active compounds read low",0.989
c1cnc(N2CCN(Cc3ccc4c(c3)OCO4)CC2)nc1,normalized growth,"locus YAL013W, strain DEP1, active compounds read low",0.95
same,normalized growth,[1],0.967
same,normalized growth,[2],0.982
same,normalized growth,"locus YDR150W, strain NUM1, active compounds read low",0.996
same,normalized growth,[3],0.988
same,normalized growth,[4],0.988
same,normalized growth,"locus YGR078C, strain PAC10, active compounds read low",0.993
same,normalized growth,[5],0.999
same,normalized growth,[6],1
same,normalized growth,[7],0.976
same,normalized growth,[8],0.985
same,normalized growth,[9],0.979
same,normalized growth,[10],0.985
same,normalized growth,[11],0.991

# — PubChem BioAssay AID1159580 (chemical genetic matrix, 2015)
